# Counter-ions that a name gives are not always drawn.
# What was measured:
# Assay in all cases: lowest phenotypically active concentration; higher = less potent
# Conditions in all cases: treatment time: 24 h
# WPMY1-TUBA1B-RELA = test system: WPMY1-TUBA1B-RELA
# How it was run: (§1)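 Two criteria together defined phenotypic activity: deviation and reproducibility. Deviation meant ≥3 of 4 wells beyond the 95th percentile of Euclidean distances in solvent control wells, and reproducibility meant a median replicate Pearson correlation above the 95th percentile of non-replicates. Wells had been treated for 24 h at 0.3, 1, 3 or 9 µM in fifteen gene-edited A549, HepG2 and WPMY1 reporter lines before live imaging.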
# HepG2-TUBA1B-RELA = test system: HepG2-TUBA1B-RELA
# How it was run: as §1
# HepG2-CANX-COX4 = test system: HepG2-CANX-COX4
# How it was run: as §1
# A549-TUBA1B-RELA = test system: A549-TUBA1B-RELA
# How it was run: as §1
# HepG2-TP53BP1-CLTA = test system: HepG2-TP53BP1-CLTA
# How it was run: as §1
# WPMY1-CANX-COX4 = test system: WPMY1-CANX-COX4
# How it was run: as §1
# WPMY1-TP53BP1-CLTA = test system: WPMY1-TP53BP1-CLTA
# How it was run: as §1
# A549-TP53BP1-CLTA = test system: A549-TP53BP1-CLTA
# How it was run: as §1
# WPMY1-ACTB-RAB5A = test system: WPMY1-ACTB-RAB5A
# How it was run: as §1
smiles,measurement,setting,value
O=c1cc(N2CCOCC2)oc2c1ccc1ccccc12,lowest phenotypically active concentration,WPMY1-TUBA1B-RELA,9 µM
COCCCOc1ccnc(CS(=O)c2nc3ccccc3[nH]2)c1C (centres undefined) [rabeprazole],lowest phenotypically active concentration,HepG2-TUBA1B-RELA,9 µM
Cc1cc(C(=O)Nc2cccc(C(=O)Nc3cccc(C(F)(F)F)c3)c2)on1,lowest phenotypically active concentration,HepG2-CANX-COX4,1 µM
"Cc1c(C)c2c(c(C)c1O)CC[C@@](C)(CCC[C@H](C)CCC[C@H](C)CCCC(C)C)O2 [Tocopherol (R,S)]",lowest phenotypically active concentration,HepG2-CANX-COX4,3 µM
CCc1c(C(=O)Nc2cc(S(=O)(=O)N(CC)CC)ccc2O)[nH]c(C)c1C(C)=O,lowest phenotypically active concentration,HepG2-CANX-COX4,9 µM
CC(C)[C@@H](C)/C=C/[C@@H](C)[C@H]1CC[C@H]2C3=CC=C4C[C@@H](O)CC[C@]4(C)[C@H]3CC[C@]12C [Ergosterine],lowest phenotypically active concentration,A549-TUBA1B-RELA,9 µM
CCOc1nc(NC(=O)Cc2cc(OC)ccc2OC)cc(N)c1C#N,lowest phenotypically active concentration,A549-TUBA1B-RELA,9 µM
CC(C)N(CCCNC(=O)Nc1ccc(C(C)(C)C)cc1)C[C@H]1O[C@@H](n2ccc3c(N)ncnc32)[C@H](O)[C@@H]1O,lowest phenotypically active concentration,HepG2-TP53BP1-CLTA,1 µM
same,lowest phenotypically active concentration,HepG2-TUBA1B-RELA,≤ 0.3 µM
same,lowest phenotypically active concentration,WPMY1-TUBA1B-RELA,3 µM
O=C1NN(c2ccc(F)c(Cl)c2)C(=O)/C1=C\c1ccc([N+](=O)[O-])o1,lowest phenotypically active concentration,WPMY1-CANX-COX4,9 µM
O=C(/C=C/c1ccc(O)cc1)c1ccc(O)cc1O [Isoliquiritigenin],lowest phenotypically active concentration,A549-TUBA1B-RELA,9 µM
same,lowest phenotypically active concentration,WPMY1-CANX-COX4,9 µM
same,lowest phenotypically active concentration,WPMY1-TP53BP1-CLTA,9 µM
COc1ccc(-n2c(SCCCN3C(=O)c4cccc5cccc(c45)C3=O)nnc2-c2ccncc2)cc1,lowest phenotypically active concentration,A549-TUBA1B-RELA,3 µM
COc1cc(-c2cn(C)c(=O)c3cnccc23)c(OC)cc1CN(C)C,lowest phenotypically active concentration,A549-TP53BP1-CLTA,9 µM
same,lowest phenotypically active concentration,HepG2-TUBA1B-RELA,9 µM
same,lowest phenotypically active concentration,WPMY1-TUBA1B-RELA,9 µM
Nc1nnc2[nH]c3ccccc3nc1-2,lowest phenotypically active concentration,HepG2-CANX-COX4,9 µM
NS(=O)(=O)c1cc2c(cc1C(F)(F)F)NC(Cc1ccccc1)NS2(=O)=O (centres undefined) [bendroflumethiazide],lowest phenotypically active concentration,HepG2-CANX-COX4,3 µM
COc1ccc(S(=O)(=O)ON=C2C=C(C)C(=O)C(C)=C2)cc1,lowest phenotypically active concentration,A549-TUBA1B-RELA,9 µM
same,lowest phenotypically active concentration,WPMY1-TUBA1B-RELA,9 µM
O=c1c(O)c(-c2ccc(O)cc2)oc2cc(O)cc(O)c12 [Kaempferol],lowest phenotypically active concentration,WPMY1-CANX-COX4,9 µM
same,lowest phenotypically active concentration,WPMY1-TP53BP1-CLTA,9 µM
c1ccc(-c2n[nH]cc2-c2ccnc3ccccc23)nc1,lowest phenotypically active concentration,A549-TUBA1B-RELA,9 µM
same,lowest phenotypically active concentration,HepG2-CANX-COX4,9 µM
same,lowest phenotypically active concentration,HepG2-TP53BP1-CLTA,9 µM
same,lowest phenotypically active concentration,WPMY1-ACTB-RAB5A,9 µM
same,lowest phenotypically active concentration,WPMY1-CANX-COX4,9 µM
CO[C@H]1C=CO[C@@]2(C)Oc3c(C)c(O)c4c(O)c(c(/C=N/N5CCN(C)CC5)c(O)c4c3C2=O)NC(=O)C(C)=CC=C[C@H](C)[C@H](O)[C@@H](C)[C@@H](O)[C@@H](C)[C@H](OC(C)=O)[C@@H]1C [Rifampicin],lowest phenotypically active concentration,HepG2-CANX-COX4,3 µM
Clc1ccc(C(c2ccc(Cl)cc2)[n+]2ccn(CC(OCc3ccc(Cl)cc3Cl)c3ccc(Cl)cc3Cl)c2)cc1 (centres undefined) [Calmidazolium chloride],lowest phenotypically active concentration,HepG2-TUBA1B-RELA,3 µM
same,lowest phenotypically active concentration,WPMY1-CANX-COX4,3 µM
same,lowest phenotypically active concentration,WPMY1-TUBA1B-RELA,3 µM
S=c1[nH]cnc2nc[nH]c12 [mercaptopurine],lowest phenotypically active concentration,HepG2-CANX-COX4,9 µM
same,lowest phenotypically active concentration,HepG2-TUBA1B-RELA,9 µM
same,lowest phenotypically active concentration,WPMY1-CANX-COX4,9 µM
same,lowest phenotypically active concentration,WPMY1-TUBA1B-RELA,9 µM
COc1ccc(CC2c3cc(OC)c(OC)cc3CC[N+]2(C)CCC(=O)OCCCCCOC(=O)CC[N+]2(C)CCc3cc(OC)c(OC)cc3C2Cc2ccc(OC)c(OC)c2)cc1OC (centres undefined) [Atracurium besilate],lowest phenotypically active concentration,HepG2-CANX-COX4,9 µM
same,lowest phenotypically active concentration,WPMY1-ACTB-RAB5A,3 µM
O=C(Nc1ccccc1)N1CCN(c2nc(-c3ccccc3)ns2)CC1,lowest phenotypically active concentration,HepG2-CANX-COX4,9 µM
same,lowest phenotypically active concentration,HepG2-TP53BP1-CLTA,9 µM
same,lowest phenotypically active concentration,HepG2-TUBA1B-RELA,9 µM
CC1(C)CCC(C)(C)c2cc(C(O)C(=O)Nc3ccc(C(=O)O)cc3F)ccc21 (centres undefined),lowest phenotypically active concentration,HepG2-CANX-COX4,9 µM
CCCc1cc2c(N3CCN(C4=NCC(C)(C)S4)CC3)ncnc2s1 [MI 2 dihydrochloride],lowest phenotypically active concentration,HepG2-CANX-COX4,9 µM
same,lowest phenotypically active concentration,HepG2-TP53BP1-CLTA,9 µM
same,lowest phenotypically active concentration,WPMY1-ACTB-RAB5A,3 µM
Nc1nnc(Sc2ncc([N+](=O)[O-])s2)s1,lowest phenotypically active concentration,A549-TUBA1B-RELA,9 µM
Cc1ccc(-n2sc3ccccc3c2=O)cc1,lowest phenotypically active concentration,HepG2-CANX-COX4,9 µM
same,lowest phenotypically active concentration,WPMY1-ACTB-RAB5A,9 µM
C[C@@H]1CN(Cc2ccc(F)cc2)[C@@H](C)CN1C(=O)c1cc2c(C(=O)C(=O)N(C)C)cn(C)c2cc1Cl [SCIO 469 hydrochloride],lowest phenotypically active concentration,HepG2-CANX-COX4,1 µM
same,lowest phenotypically active concentration,HepG2-TP53BP1-CLTA,9 µM
same,lowest phenotypically active concentration,HepG2-TUBA1B-RELA,9 µM
same,lowest phenotypically active concentration,WPMY1-ACTB-RAB5A,1 µM
same,lowest phenotypically active concentration,WPMY1-CANX-COX4,3 µM
CC(C)NCC(O)COc1ccc(CC(N)=O)cc1 (centres undefined) [atenolol-()],lowest phenotypically active concentration,WPMY1-TP53BP1-CLTA,9 µM
O=C(O)[C@H]1CCCC[C@H]1C(=O)N1CCc2ccccc2[C@H]1CN1C(=O)c2ccccc2C1=O,lowest phenotypically active concentration,HepG2-TUBA1B-RELA,9 µM
CC(C)C[C@H](NC(=O)OCC1c2ccccc2-c2ccccc21)C(=O)O,lowest phenotypically active concentration,WPMY1-ACTB-RAB5A,9 µM
Cn1cnc(N)c2ncnc1-2 [3-Methyladenine],lowest phenotypically active concentration,WPMY1-ACTB-RAB5A,1 µM
c1ccc(-c2cnn3cc(-c4ccc(OCCN5CCOCC5)cc4)cnc23)cc1,lowest phenotypically active concentration,HepG2-TUBA1B-RELA,3 µM
Cc1cc2c(s1)Nc1ccccc1N=C2N1CCN(C)CC1 [Olanzapine],lowest phenotypically active concentration,HepG2-TUBA1B-RELA,9 µM
Cc1nc[nH]c1C1CCN(c2nc3cccc4c3n2CCC4=O)CC1,lowest phenotypically active concentration,HepG2-TP53BP1-CLTA,9 µM
C#CCN[C@@H]1CCc2ccccc21 [rasagiline],lowest phenotypically active concentration,HepG2-TP53BP1-CLTA,9 µM
same,lowest phenotypically active concentration,HepG2-TUBA1B-RELA,9 µM
same,lowest phenotypically active concentration,WPMY1-TP53BP1-CLTA,9 µM

# From the supplement of paper PMC7411054
